PubChem BioAssay (Tox21)
Inconclusive results are not listed. Some compounds were tested as several samples or in several runs, with calls that do not always agree. Active and inactive are the calls of the source. Unless noted, calls follow the shape of the dose curve; as a rule, active = well fitted curve in the direction sought with a large enough effect in the repeat runs; inconclusive = weak or mixed curves; inactive = no such curve, though single readings can be large; an effect the other way counts as inactive or inconclusive.

Legend:
[1] = qHTS RealTime-Glo MT Cell Viability Assay in HepG2 cells - 16 hour (AID 1224885); also: nearly all actives have a fitted effect of over 50% in size
How it was run: (§1)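 HepG2 suspension premixed with RealTime-Glo reagents is plated at 600 cells per well and left 5 h at 37 C/5% CO2. Compounds in DMSO then go in, and bioluminescence reflecting viable cell number is recorded over 40 h.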

[2] = qHTS RealTime-Glo MT Cell Viability Assay in HEK293 cells - 24 hour (AID 1224886); also: top concentration of the series differs between compounds; nearly all actives have a fitted effect of over 50% in size
How it was run: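 Reads taken at 0, 8, 16, 24, 32 and 40 h from the same wells. HEK293 cells (600/well) carried RealTime-Glo reagents from seeding, with compound added after a 5 h settle at 37 C.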

[3] = qHTS RealTime-Glo MT Cell Viability Assay in HEK293 cells - 8 hour (AID 1224887); also: top concentration of the series differs between compounds; nearly all actives have a fitted effect of over 50% in size
How it was run: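 Measured as luminescence from the same continuously cultured HEK293 wells at successive time points (0, 8, 16, 24, 32, 40 h) after compound addition. Reagent present from seeding; dosing at 5 h; incubation 37 C.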

[4] = A CellTox Green Cytotoxicity Assay to monitor cytotoxicity in HEK293 cells - 16 hour (AID 1224888); also: nearly all actives have a fitted effect of over 35% in size
How it was run: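 Homogeneous no-lysis format: HEK293 cell suspension mixed with CellTox Green reagent, seeded, incubated 5 h at 37 C/5% CO2, then dosed by pintool with compound in DMSO.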

[5] = qHTS RealTime-Glo MT Cell Viability Assay in HepG2 cells - 0 hour (AID 1224889); also: nearly all actives have a fitted effect of over 50% in size; also: potency is read from the fitted curve at half-maximal effect
How it was run: as §1

[6] = A CellTox Green Cytotoxicity Assay to monitor cytotoxicity in HepG2 cells - 8 hour (AID 1224890); also: nearly all actives have a fitted effect of over 45% in size
How it was run: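 Fluorescent DNA-binding dye, 600 HepG2 cells/well, 5 h preincubation then compound in DMSO; same plates read at 0–40 h, 37 C.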

[7] = qHTS assay to identify small molecule antagonists of the estrogen receptor alpha (ER-alpha) signaling pathway using the BG1 cell line in the presence of 0.1 nM 17-beta-estradiol - cell viability counter screen (AID 1259241); also: nearly all actives have a fitted effect of over 40% in size
How it was run: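 VM7Luc4E2 cells (endogenous ER-alpha, 4×ERE-luciferase), hormone-starved 5 days in charcoal-stripped FBS, were treated with compounds plus 0.1 nM 17beta-estradiol for 22 hr at 37C; viability read in same wells as CellTiter-Fluor live-cell protease fluorescence.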

[8] = qHTS assay to identify small molecule antagonists of the androgen receptor (AR) signaling pathway using the MDA cell line in the presence of 0.5 nM R1881 - cell viability counter screen (AID 1259242); also: nearly all actives have a fitted effect of over 45% in size
How it was run: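 Human breast carcinoma MDA-kb2 cells, cultured without CO2, receive compounds alongside 0.5 nM (final) R1881 agonist. After 16 hr at 37C, viability is taken as live-cell protease signal.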

[9] = qHTS assay to identify small molecule HDAC inhibitors (AID 1259364);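 also: wild-type HCT-116 cells with endogenous class I/II HDAC activity; top concentration of the series differs between compounds; nearly all actives have a fitted effect of over 45% in size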
How it was run: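 After a 2 hr compound incubation (37C, 5% CO2), HCT-116 cells seeded at 1,500/well the day before received HDAC-Glo reagent; signal read as luminescence after 30 min at room temperature.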

[10] = qHTS assay to identify small molecule HDAC inhibitors - cell viability counter screen (AID 1259365)
How it was run: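 Wild-type HCT-116 cells were seeded at 1,500 per well, incubated overnight at 37 C, then exposed to compounds in DMSO for 2hr. Viability was read by CellTiter-Glo luminescence after 30min at room temperature.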

[11] = qHTS assay to identify small molecule agonists of the sonic hedgehog signaling (Shh) pathway - cell viability counter screen (AID 1259366); also: nearly all actives have a fitted effect of over 50% in size; also: potency is read from the fitted curve at half-maximal effect
How it was run: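 NIH/3T3-derived 3T3 Gli1-Luc cells (stable Gli1-responsive firefly luciferase reporter) were seeded, rested 4 hr at 37 C/5% CO2, then exposed to compounds in DMSO for 24 hr; viability was read by CellTiter-Fluor fluorescence in the same wells.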

[12] = qHTS assay to identify small molecule antagonists of the sonic hedgehog signaling (Shh) pathway - cell viability counter screen (AID 1259367); also: nearly all actives have a fitted effect of over 55% in size
How it was run: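 CellTiter-Fluor signal in conditioned medium-stimulated 3T3 Gli1-Luc cells, 23 hr compound exposure, 37C.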

[13] = qHTS assay to identify small molecule agonists of the sonic hedgehog signaling (Shh) pathway (AID 1259368; calls by dose curve; also: series mostly up to about 92 µM; nearly all actives have a fitted effect of over 15% in size)
How it was run: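 Stable NIH/3T3 Gli1-Luc reporter clone; 24 hr cpd exposure after a 4 hr settling period; luminescence endpoint.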

[14] = qHTS assay to identify small molecule antagonists of the sonic hedgehog signaling (Shh) pathway (AID 1259369; calls by dose curve; also: nearly all actives have a fitted effect of over 45% in size)
How it was run: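 Gli1 transcriptional reporter (firefly Luc) in NIH/3T3 background, conditioned-medium activated. 24hr exposure, luminescence endpoint.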

[15] = biological target: Estrogen receptor beta (Homo sapiens) (UniProt Q92731); assay: qHTS assay to identify small molecule agonists of the estrogen receptor beta (ER-beta) signaling pathway (AID 1259377; active = well fitted activation curve with a large enough effect in the signal ratio in the repeat runs, not every such curve was filed as active; the % refers to the signal ratio)
Sequence of Estrogen receptor beta (Homo sapiens) (Q92731 whole entry, looked up): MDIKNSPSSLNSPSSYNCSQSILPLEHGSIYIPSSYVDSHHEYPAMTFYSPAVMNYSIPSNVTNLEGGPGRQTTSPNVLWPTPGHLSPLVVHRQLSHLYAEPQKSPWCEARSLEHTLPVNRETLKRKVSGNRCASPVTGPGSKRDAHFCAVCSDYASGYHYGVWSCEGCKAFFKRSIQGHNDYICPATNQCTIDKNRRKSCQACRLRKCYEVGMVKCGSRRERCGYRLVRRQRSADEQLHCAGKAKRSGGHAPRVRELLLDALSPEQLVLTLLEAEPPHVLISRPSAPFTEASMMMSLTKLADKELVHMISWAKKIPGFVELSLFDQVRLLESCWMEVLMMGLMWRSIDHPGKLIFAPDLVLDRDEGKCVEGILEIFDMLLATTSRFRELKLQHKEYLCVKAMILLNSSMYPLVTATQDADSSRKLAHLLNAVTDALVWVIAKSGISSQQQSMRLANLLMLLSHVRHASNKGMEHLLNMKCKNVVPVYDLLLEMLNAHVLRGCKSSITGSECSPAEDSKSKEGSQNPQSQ
How it was run: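 ER-beta-UAS-bla HEK293T (GripTite) cells carrying a UAS-driven beta-lactamase reporter, in medium with 2% charcoal-stripped FBS, were exposed to compounds for 16 hr at 37C; LiveBLAzer B/G FRET substrate was then added and fluorescence read after 2 hours at room temperature.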

[16] = biological target: Estrogen receptor beta (Homo sapiens) (UniProt Q92731); assay: qHTS assay to identify small molecule antagonists of the estrogen receptor beta (ER-beta) signaling pathway (AID 1259378; active = well fitted inhibition curve with a large enough effect in the signal ratio in the repeat runs, not every such curve was filed as active; the % refers to the signal ratio)
How it was run: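 Antagonist mode: compounds added to beta-lactamase reporter HEK293T ER-beta-UAS cells stimulated with E2 (1nM final), 16 hr at 37C. LiveBLAzer B/G FRET substrate, 2 hours room temperature, fluorescence read-out.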

[17] = qHTS assay to identify small molecule agonists of the androgen receptor (AR) signaling pathway in the presence of an antagonist - cell viability counter screen (AID 1259379);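 also: MDA-kb2 human breast cancer cells carrying an MMTV luciferase reporter; series mostly up to about 92 µM; nearly all actives have a fitted effect of over 25% in size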
How it was run: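 Counter screen for cell viability run in parallel with the AR agonist-mode luciferase assay. MDA-kb2 cells were co-treated with nilutamide (3.0uM final) and compounds, then incubated 16 hr at 37C, and CellTiter-Fluor fluorescence was measured.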

[18] = qHTS assay to identify small molecule phospholipidosis (PLD) inducers (AID 1259344; active = well fitted curve in the direction sought with a large enough effect; an effect the other way counts as inactive or inconclusive)
How it was run: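 Accumulated phospholipid, stained red by LipidTOX during 24 h compound treatment of HepG2 cells at 37 C, is quantified from images as pit number and intensity, normalised per cell using Hoechst-stained nuclei.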

[19] = biological target: Androgen receptor (Homo sapiens) (UniProt P10275); assay: qHTS assay to identify small molecule antagonists of the androgen receptor (AR) signaling pathway using the MDA cell line in the presence of 0.5 nM R1881 (AID 1259243); also: nearly all actives have a fitted effect of over 50% in size
Sequence of Androgen receptor (Homo sapiens) (P10275 whole entry, looked up): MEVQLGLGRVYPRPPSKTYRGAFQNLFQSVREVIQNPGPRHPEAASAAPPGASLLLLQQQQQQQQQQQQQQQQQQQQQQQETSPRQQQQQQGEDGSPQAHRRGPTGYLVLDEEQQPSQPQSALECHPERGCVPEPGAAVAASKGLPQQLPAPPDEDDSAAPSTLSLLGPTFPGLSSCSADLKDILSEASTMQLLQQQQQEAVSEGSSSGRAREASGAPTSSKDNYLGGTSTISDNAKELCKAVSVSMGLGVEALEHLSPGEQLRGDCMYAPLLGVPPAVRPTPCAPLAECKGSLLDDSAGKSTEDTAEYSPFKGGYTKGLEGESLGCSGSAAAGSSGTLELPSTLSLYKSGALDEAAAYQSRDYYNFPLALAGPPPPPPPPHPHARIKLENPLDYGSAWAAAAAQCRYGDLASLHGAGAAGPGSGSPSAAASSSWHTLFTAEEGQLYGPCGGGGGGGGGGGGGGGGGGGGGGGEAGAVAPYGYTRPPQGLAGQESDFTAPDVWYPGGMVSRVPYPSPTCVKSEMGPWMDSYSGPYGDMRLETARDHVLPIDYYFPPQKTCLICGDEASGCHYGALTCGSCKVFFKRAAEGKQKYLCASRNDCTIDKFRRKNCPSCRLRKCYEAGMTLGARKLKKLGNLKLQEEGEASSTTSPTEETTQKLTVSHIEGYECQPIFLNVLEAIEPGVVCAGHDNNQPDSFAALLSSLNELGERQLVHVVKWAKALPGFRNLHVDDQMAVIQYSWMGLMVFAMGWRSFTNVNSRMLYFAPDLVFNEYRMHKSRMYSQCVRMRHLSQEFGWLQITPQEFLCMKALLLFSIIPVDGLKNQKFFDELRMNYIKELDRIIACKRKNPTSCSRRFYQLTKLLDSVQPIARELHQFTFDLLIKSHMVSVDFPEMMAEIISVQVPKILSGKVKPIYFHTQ
How it was run: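 Cells: MDA-kb2 (MMTV-luc). Stimulus: 0.5 nM R1881. Time: 16 hr, 37C, no CO2. Detection: ONE-Glo luminescence after 30 min at RT.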

[20] = biological target: Estrogen receptor (Homo sapiens) (UniProt P03372); assay: qHTS assay to identify small molecule antagonists of the estrogen receptor alpha (ER-alpha) signaling pathway using the BG1 cell line in the presence of 0.1 nM 17-beta-estradiol (AID 1259244); also: nearly all actives have a fitted effect of over 50% in size
Sequence of Estrogen receptor (Homo sapiens) (P03372 whole entry, looked up): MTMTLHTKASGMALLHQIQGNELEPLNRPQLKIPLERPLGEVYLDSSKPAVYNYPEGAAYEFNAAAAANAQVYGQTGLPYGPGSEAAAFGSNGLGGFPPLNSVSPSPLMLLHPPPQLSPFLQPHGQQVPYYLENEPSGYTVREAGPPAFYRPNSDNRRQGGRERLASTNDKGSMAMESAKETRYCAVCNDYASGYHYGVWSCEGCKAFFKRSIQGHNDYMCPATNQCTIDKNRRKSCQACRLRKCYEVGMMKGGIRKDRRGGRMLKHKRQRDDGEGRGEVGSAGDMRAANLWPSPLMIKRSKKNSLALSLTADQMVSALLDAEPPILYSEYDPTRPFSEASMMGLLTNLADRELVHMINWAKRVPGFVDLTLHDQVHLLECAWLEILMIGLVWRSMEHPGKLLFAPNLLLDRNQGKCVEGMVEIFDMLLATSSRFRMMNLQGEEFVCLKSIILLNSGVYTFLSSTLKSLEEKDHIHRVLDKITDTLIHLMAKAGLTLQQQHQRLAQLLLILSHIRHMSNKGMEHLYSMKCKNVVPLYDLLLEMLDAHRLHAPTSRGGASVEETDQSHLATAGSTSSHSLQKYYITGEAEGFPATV
How it was run: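 Seeding of stripped-serum-adapted VM7Luc4E2 cells, 24 h attachment, compound transfer, then 0.1 nM final 17beta-estradiol; after 22 h incubation, ONE-Glo reagent and luminescence reading.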
% is scaled to controls: 0 for no effect and ±100 for the full control effect.

O=C(Oc1ccccc1)c1ccccc1
inactive: outcome [1] | Potency [2] | Potency [3] | outcome [4] | Potency [5] | Potency [6] | Potency [7] | outcome [8] | Potency [9] | outcome [10] | Potency [11] | Potency [12] | outcome [13] | Potency [14] | Potency [15] | Potency [16] | Potency [17]

COc1ccc2cc([C@H](C)C(=O)O)ccc2c1
inactive: outcome [1] | Potency [2] | Potency [3] | outcome [4] | Potency [5] | Potency [6] | Potency [7] | outcome [8] | outcome [18] | Potency [9] | outcome [10] | Potency [11] | Potency [12] | Potency [14] | Potency [17]

O=C(O)c1ccccc1C(c1ccc(O)cc1)c1ccc(O)cc1
inactive: outcome [1] | Potency [2] | Potency [3] | outcome [4] | Potency [6] | Potency [7] | outcome [8] | Potency [19] | Potency [20] | Potency [9] | outcome [10] | Potency [11] | Potency [12] | outcome [13] | Potency [14] | Potency [15] | Potency [16] | Potency [17]

NNc1nncc2ccccc12
active: Potency [11] 48.6 µM
inactive: outcome [1] | activity change, negative = cytotoxicity [2] 2.63% [at 15.8 µM] | activity change, negative = cytotoxicity [3] 1.02% [at 15.8 µM] | outcome [4] | Potency [5] | Potency [6] | Potency [7] | outcome [8] | outcome [18] | activity change, negative = inhibition [9] -29.1% [at 19 µM] | outcome [10] | viability change, negative = cytotoxic [11] -0.875% [at 19 µM] | outcome [13] | Potency [14] | Potency [17]

C=C(C)C(=O)OCCOCCOCCOC(=O)C(=C)C
inactive: outcome [1] | Potency [2] | Potency [3] | outcome [4] | Potency [5] | Potency [6] | Potency [7] | outcome [8] | Potency [9] | outcome [10] | Potency [11] | Potency [12] | outcome [13] | Potency [17]

Cc1cccnc1
inactive: outcome [1] | Potency [2] | Potency [3] | outcome [4] | Potency [5] | Potency [6] | Potency [7] | outcome [8] | Potency [9] | outcome [10] | Potency [11] | Potency [12] | outcome [13] | Potency [14] | Potency [15] | Potency [16] | Potency [17]

CC1=CC(=O)NS(=O)(=O)O1
inactive: outcome [1] | Potency [2] | Potency [3] | outcome [4] | Potency [5] | Potency [6] | Potency [7] | outcome [8] | outcome [18] | Potency [9] | outcome [10] | Potency [11] | Potency [12] | outcome [13] | Potency [14] | Potency [15] | Potency [16] | Potency [17]

Cc1ccc(N(C)C)cc1
inactive: outcome [1] | Potency [2] | Potency [3] | outcome [4] | Potency [6] | Potency [7] | outcome [8] | Potency [19] | Potency [20] | Potency [9] | outcome [10] | Potency [11] | Potency [14] | Potency [15] | Potency [16] | Potency [17]

C[C@H]1C[C@H]2[C@@H]3CCC4=CC(=O)C=C[C@]4(C)[C@@]3(F)[C@@H](O)C[C@]2(C)[C@@]1(O)C(=O)CO
active: Potency [5] 7.76 µM
inactive: outcome [1] | Potency [2] | Potency [3] | outcome [4] | Potency [6] | Potency [7] | outcome [8] | outcome [18] | Potency [9] | outcome [10] | Potency [11] | Potency [12] | outcome [13] | Potency [14] | Potency [17]
